# Source: PubChem BioAssay (NCI)
# This is part of a sample that, as a whole, favours compounds with a hit. Of some 83,000 tested, about 20% had one in any assay.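 Method: cells in 96-well plates; compound added at one concentration; 48 h incubation; percent growth measured; values under 10 scored active.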 A number with no mark means an inactive call. Calls of active or inactive are those of the source.
# Test system: EKVX NSCLC
# Test: NCI-60 one-dose screen, 48 h (100 = growth as untreated, 0 = no growth, -100 = all killed)
# Conditions: 10 µM unless noted
# Method: Growth inhibition of the EKVX human Non-Small Cell Lung tumor cell line is measured as a screen for anti-cancer activity. Cells are grown in 96 well plates and exposed to the test compound for 48 hours. Compounds are tested at a single concentration, which is 10^-5 M for most compounds. The reported endpoint is percent growth (GI% or GIPRCNT), where numbers from 0 - 100% represent growth inhibition, and numbers from -100% - 0 represent cell death. For example, a value of 40 represents 60% growth inhibition. A value of 0 means no net growth occurred over the course of the experiment. A value of -40 indicates 40% of cells at the beginning of the experiment died by the end of the experiment. A value of -100 means all cells are dead at the end of the experiment.
# NCI-60 Human Tumor Cell Lines Screen was performed using the standard one-dose NCI protocol, which is described in more detail at https://dtp.cancer.gov/discovery_development/nci-60/default.htm.
# Compounds with GIPRCNT values below 10 were considered active. Activity score was based on GIPRCNT using the following formula: […]
# Score is 0 for GIPRCNT values of 100 or above, 50 for GIPRCNT values of 0, and 100 for GIPRCNT values of -100.
row,Compound,growth
1,COc1cc(/C=N/N(C)C)ccc1O,105%
2,Nc1nc2ccc(-c3nc4ccc5[nH]ncc5c4c4c3CCC4)cc2s1,19.4%
3,Cc1ccc2c(c1)n([O-])c1cc(Cl)ccc1[n+]2=O,94.6%
4,C/C(=C(/c1ccc(O)cc1)c1ccc(Cl)cc1)c1ccccc1,-81% (active)
5,O=c1c(/C=C/c2ccco2)nnc(SCCN2CCOCC2)n1/N=C/c1ccc([N+](=O)[O-])cc1,81.6%
6,COc1cnc2c(c1)C(=O)c1c-2n(CCCN2CCCC2)c(=O)c2cc([N+](=O)[O-])ccc12,21.7%
7,O=C([C@@H](COCc1ccccc1)N1C(=O)[C@@H](N2C(=O)OC[C@@H]2c2ccccc2)[C@H]1/C=C/c1ccccc1)N1CCC(CCN2CCCCC2)CC1,93.1%
8,CC(C)[C@@H]1CC[C@]2(C(=O)NCCCCN=C(N)N)CC[C@]3(C)[C@H](CC[C@@H]4[C@@]5(C)CCC(=O)C(C)(C)[C@@H]5CC[C@]43C)[C@@H]12,81.5%
9,NC(N)=Nc1ccc(S(=O)(=O)O)cc1,110%
10,O=C1Nc2c(ccc(Cl)c2Cl)/C1=C/c1cc(Br)c(O)c(Br)c1,47.3%
11,O=C1C(Cl)=C(Cl)C(=O)c2c1nc1n2CCCC1,95.9%
12,C=C1CC2(OC1=O)C(=O)N(CCCCCCCN1C(=O)C3(CC(=C)C(=O)O3)c3ccccc31)c1ccccc12 (stereo not given),88.4%
13,CCN(CC)CC(O)CNc1c2ccc([N+](=O)[O-])cc2nc2cc(OC)c(OC)cc12 (stereo not given),-27.4% (active)
14,CCCCCCCCCCCCCCCCCCNC(=O)[C@H]1CSC(c2ccc(OC)c(F)c2)N1 (stereo not given in full),17.5%
15,O=C1C=CC(=O)c2c1nc1n2CCCC1,104%
16,C=C1CCC2C3(C)COC(c4ccccc4Br)OC3CCC2(C)C1C/C=C1/C(=O)OCC1OC(C)=O (stereo not given),-3.86% (active)
17,COc1ccc(CCN2CCCn3c2nc2ccccc2c3=O)cc1,45.7%
18,N#Cc1c2c(nc3n[nH]c(N)c13)CCCC2,58.3%
19,Cn1c2c(Cl)c(Cl)ccc2c2ccn3c(=O)c4ccccc4nc3c21,80.8%
20,NC(=S)N/N=C/c1ccc(OCc2ccccc2)cc1,74.8%

row,Compound,growth
1,Cn1c2ccccc2c2c3[nH]c(=O)[nH]c(=O)c3c3c4ccccc4n(C)c3c21,29%
2,CSc1nc(NCCO)c(C#N)c(-c2cccc(N)c2)n1,81.4%
3,CCOC(=O)c1c2c(n3ccc(NC(=O)CCN4CCCCC4)cc13)C(=O)c1ncccc1C2=O,67.9%
4,COCCCN=C(N)c1ccc(NC(=O)c2ccc(C(=O)Nc3ccc(C(N)=NCCCOC)cc3)cc2)cc1,76.9%
5,COc1cccc(/C=C\C(=O)c2ccccc2)c1,90.7%
6,O=C1C=CC(=O)N1c1ccc(Cc2ccc(N3C(=O)C=CC3=O)cc2)cc1,109%
7,O=S(=O)(Nc1ccc(Cl)cc1Cl)c1ccc(-c2cnc(C3CC3)o2)cc1,38.1%
8,CC(=O)C1=C(O)C=C2Oc3c(C(=O)/C=C/c4cc(C(F)(F)F)cc(C(F)(F)F)c4)c(O)c(C)c(O)c3[C@]2(C)C1=O,-33.9% (active)
9,O=C1c2cccnc2C(=O)c2c1c(C(=O)OCCN1CCOCC1)c1ccccn21,13.1%
10,CNC(=O)c1cc(Oc2ccc3nc(NC(=O)Nc4ccc(CN5CCOCC5)c(C(F)(F)F)c4)sc3c2)ccn1,25.4%
11,NC1=CC(=O)C(=O)c2ccccc21,76.2%
12,Oc1ccc2c(=S)cc(-c3ccc(Br)cc3)oc2c1O,87.9%
13,CCN1CCN(Cc2ccc(NC(=O)Nc3nc4ccc(Oc5ccnc(C(=O)NC)c5)cc4s3)cc2C(F)(F)F)CC1,14.2%
14,CN(C)C(=O)c1cc2cnc(Nc3ccc(-c4csc5c(=O)cc(N6CCNCC6)oc45)cc3)nc2n1C1CCCC1,40.2%
15,CCOC(=O)C(C#N)C1CCCCC1 (stereo not given),94.9%
16,Cc1ccc2c(c1)O/C(=C\c1cccc(OCC(=O)c3ccccc3)c1)C2=O,95.5%
17,Cc1cc(=O)oc2cc(Oc3nc(-c4cccs4)cn4c(-c5cccs5)cnc34)ccc12,64%
18,CCOC(=S)SCc1ccc(Cl)cc1,83.8%
19,Brc1cccc(-c2cc(-c3ccc4c(c3)OCCO4)[nH]n2)c1,20.3% [25 µM]
20,O=[N+]([O-])c1cccc(-c2nc3sccn3c2-c2ccnc(NCCCNS(=O)(=O)c3cccc(F)c3)n2)c1,19.1%
